Reference: PubChem BioAssay (Tox21)
Inconclusive results are not listed. Activity calls are given as the source filed them. Unless noted, calls come from the whole dose curve; as a rule, active = well fitted curve in the direction sought with a large enough effect in the repeat runs; inconclusive = weak or mixed curves; inactive = no such curve, though single readings can be large; an effect the other way counts as inactive or inconclusive.

Assays:
[1] = qHTS assay to identify small molecule antagonists of the sonic hedgehog signaling (Shh) pathway (AID 1259369; calls by dose curve; note: nearly all actives have a fitted effect of over 45% in size)
In short: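 Stable Gli1-Luc reporter NIH/3T3 clone; quantitative HTS in stimulated mode with conditioned medium. Luminescence measured after 24hr compound treatment at 37 C.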

[2] = molecular target: Estrogen receptor beta (Homo sapiens) (UniProt Q92731); assay: qHTS assay to identify small molecule agonists of the estrogen receptor beta (ER-beta) signaling pathway (AID 1259377; active = well fitted activation curve with a large enough effect in the signal ratio in the repeat runs, not every such curve was filed as active; the % refers to the signal ratio)
Sequence of Estrogen receptor beta (Homo sapiens) (Q92731 whole entry, looked up): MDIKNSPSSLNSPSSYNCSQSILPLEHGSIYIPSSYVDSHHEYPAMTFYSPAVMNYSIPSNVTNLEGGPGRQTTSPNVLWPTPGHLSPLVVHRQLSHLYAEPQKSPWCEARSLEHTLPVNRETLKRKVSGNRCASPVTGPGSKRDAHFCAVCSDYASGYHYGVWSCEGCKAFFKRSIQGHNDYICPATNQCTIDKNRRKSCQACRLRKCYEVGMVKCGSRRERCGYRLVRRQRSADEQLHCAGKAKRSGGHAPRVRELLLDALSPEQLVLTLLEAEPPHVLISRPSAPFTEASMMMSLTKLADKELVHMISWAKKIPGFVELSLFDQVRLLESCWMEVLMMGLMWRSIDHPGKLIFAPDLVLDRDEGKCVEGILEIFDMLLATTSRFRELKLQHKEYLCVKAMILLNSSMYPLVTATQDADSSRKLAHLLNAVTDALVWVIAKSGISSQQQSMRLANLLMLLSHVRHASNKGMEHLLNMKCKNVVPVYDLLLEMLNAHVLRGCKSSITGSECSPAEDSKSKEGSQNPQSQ
In short: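 Measured by fluorescence intensity from a B/G FRET beta-lactamase substrate (2 h, room temperature) in ER-beta-UAS-bla HEK293T cells treated with DMSO-dissolved compounds for 16 hr at 37C and 5% CO2.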

[3] = molecular target: Estrogen receptor beta (Homo sapiens) (UniProt Q92731); assay: qHTS assay to identify small molecule antagonists of the estrogen receptor beta (ER-beta) signaling pathway (AID 1259378; active = well fitted inhibition curve with a large enough effect in the signal ratio in the repeat runs, not every such curve was filed as active; the % refers to the signal ratio)
In short: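 Antagonist mode: compounds added to beta-lactamase reporter HEK293T ER-beta-UAS cells stimulated with E2 (1nM final), 16 hr at 37C. LiveBLAzer B/G FRET substrate, 2 hours room temperature, fluorescence read-out.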

[4] = qHTS assay to identify small molecule agonists of the androgen receptor (AR) signaling pathway in the presence of an antagonist - cell viability counter screen (AID 1259379);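 note: MDA-kb2 human breast cancer cells carrying an MMTV luciferase reporter; series mostly up to about 92 µM; nearly all actives have a fitted effect of over 25% in size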
In short: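 Nilutamide-containing (3.0uM final) MDA-kb2 cultures, 3,000 cells/well, were treated with compounds across 15 concentrations. After 16 hr at 37C with no CO2, cell viability was determined by CellTiter-Fluor fluorescence in the luciferase assay wells.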

[5] = qHTS assay to identify small molecule agonists of the estrogen receptor beta (ER-beta) signaling pathway - cell viability counter screen (AID 1259380); note: nearly all actives have a fitted effect of over 30% in size
In short: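 Steps: plate ER-beta-UAS-bla HEK293T cells, rest 6 hr; add compounds in DMSO; incubate 16 hr at 37C, 5% CO2; add FRET substrate 2 hr; add CellTiter-Glo, wait 30 min at room temperature; read luminescence.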

[6] = qHTS assay to identify small molecule antagonists of the estrogen receptor beta (ER-beta) signaling pathway - cell viability counter screen (AID 1259382);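 note: HEK293T cells carrying ER-beta-UAS-bla reporter stimulated with estradiol; series mostly up to about 92 µM; nearly all actives have a fitted effect of over 55% in size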
In short: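 Viability is scored by CellTiter-Glo luminescence (30 min, room temperature) in ER-beta-UAS-bla HEK293T wells already read for reporter fluorescence. Compound exposure lasts 16 hr at 37C alongside 1nM 17-beta-estradiol in charcoal-stripped serum medium.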

[7] = molecular target: Estrogen receptor (Homo sapiens) (UniProt P03372); assay: qHTS assay to identify small molecule agonists of the estrogen receptor alpha (ER-alpha) signaling pathway in the presence of an antagonist (AID 1259383; calls by dose curve; note: top concentration of the series differs between compounds; nearly all actives have a fitted effect of over 15% in size)
Sequence of Estrogen receptor (Homo sapiens) (P03372 whole entry, looked up): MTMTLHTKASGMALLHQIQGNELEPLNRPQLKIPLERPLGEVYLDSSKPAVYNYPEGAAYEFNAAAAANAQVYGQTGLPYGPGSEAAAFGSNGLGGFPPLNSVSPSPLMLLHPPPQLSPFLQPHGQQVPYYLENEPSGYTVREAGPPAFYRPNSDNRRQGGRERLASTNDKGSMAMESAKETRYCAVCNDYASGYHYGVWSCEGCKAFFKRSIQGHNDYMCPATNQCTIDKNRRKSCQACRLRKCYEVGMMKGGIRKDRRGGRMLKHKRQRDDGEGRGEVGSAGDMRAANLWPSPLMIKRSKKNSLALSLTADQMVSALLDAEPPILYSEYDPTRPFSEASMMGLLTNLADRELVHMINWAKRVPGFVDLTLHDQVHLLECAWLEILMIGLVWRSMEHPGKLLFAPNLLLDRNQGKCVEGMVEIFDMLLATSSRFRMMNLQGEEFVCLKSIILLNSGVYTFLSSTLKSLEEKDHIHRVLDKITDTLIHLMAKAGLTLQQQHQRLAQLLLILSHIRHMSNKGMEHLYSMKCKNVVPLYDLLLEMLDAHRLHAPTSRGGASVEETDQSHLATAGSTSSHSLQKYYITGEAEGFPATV
In short: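 Readout was ERE-driven luciferase luminescence in VM7Luc4E2 cells, which express full-length ER-alpha endogenously. Compounds were tested at 15 concentrations for 22hr alongside 10.0nM ICI-182,780 (final concentration).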

[8] = molecular target: Progesterone receptor (Homo sapiens) (UniProt P06401); assay: qHTS assay to identify small molecule agonists of the progesterone receptor (PR) signaling pathway (AID 1346784; calls by dose curve; note: nearly all actives have a fitted effect of over 30% in size)
Sequence of Progesterone receptor (Homo sapiens) (P06401 whole entry, looked up): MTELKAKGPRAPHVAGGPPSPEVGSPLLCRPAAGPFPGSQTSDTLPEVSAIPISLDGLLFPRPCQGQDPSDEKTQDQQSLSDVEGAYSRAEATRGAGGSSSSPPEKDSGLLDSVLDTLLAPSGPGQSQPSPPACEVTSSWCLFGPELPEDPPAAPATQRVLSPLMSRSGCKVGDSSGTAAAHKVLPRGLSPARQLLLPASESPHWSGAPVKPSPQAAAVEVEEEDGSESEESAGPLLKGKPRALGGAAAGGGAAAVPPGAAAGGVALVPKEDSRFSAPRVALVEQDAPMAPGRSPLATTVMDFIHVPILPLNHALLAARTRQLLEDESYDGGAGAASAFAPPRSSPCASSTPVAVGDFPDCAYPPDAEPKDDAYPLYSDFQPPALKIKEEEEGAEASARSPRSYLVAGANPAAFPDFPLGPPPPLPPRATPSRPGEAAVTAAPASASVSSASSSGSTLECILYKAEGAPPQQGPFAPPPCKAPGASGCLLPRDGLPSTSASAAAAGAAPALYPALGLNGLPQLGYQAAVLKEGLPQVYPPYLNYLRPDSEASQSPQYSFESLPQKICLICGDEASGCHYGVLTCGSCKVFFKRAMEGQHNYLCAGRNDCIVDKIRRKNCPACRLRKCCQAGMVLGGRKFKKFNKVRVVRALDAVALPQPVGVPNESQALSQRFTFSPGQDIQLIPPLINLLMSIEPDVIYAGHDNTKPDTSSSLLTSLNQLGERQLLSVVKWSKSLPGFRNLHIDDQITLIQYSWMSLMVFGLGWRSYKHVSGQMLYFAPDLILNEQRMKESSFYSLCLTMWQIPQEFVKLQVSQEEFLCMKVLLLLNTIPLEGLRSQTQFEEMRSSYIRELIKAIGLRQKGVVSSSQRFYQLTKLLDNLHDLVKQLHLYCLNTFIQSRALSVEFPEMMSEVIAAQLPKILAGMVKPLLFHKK
In short: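 The screen uses PR-UAS-bla HEK 293T cells in charcoal-stripped serum (2%). Compounds are applied for 16 hr at 37C after a 6 hr pre-incubation, and reporter activity is detected with a FRET beta-lactamase substrate after 2 hr at room temperature.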

[9] = molecular target: Progesterone receptor (Homo sapiens) (UniProt P06401); assay: qHTS assay to identify small molecule antagonists of the progesterone receptor (PR) signaling pathway (AID 1346795; active = well fitted inhibition curve with a large enough effect in the signal ratio in the repeat runs, not every such curve was filed as active; the % refers to the signal ratio)
In short: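 After 6 hr plating at 37C in 2% stripped-serum medium, PR-UAS-bla HEK293T cells got compounds, then 1 nM R5020. Sixteen hours later, LiveBLAzer substrate was applied for 2 hr at room temperature and fluorescence was recorded.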

[10] = qHTS assay to identify small molecule antagonists of the progesterone receptor (PR) signaling pathway - cell viability counter screen (AID 1346798); note: series mostly up to about 92 µM; nearly all actives have a fitted effect of over 50% in size
In short: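 Viability was determined by ATP-based luminescence (CellTiter-Glo) in PR-UAS-bla HEK293T cells cultured in 2% charcoal-stripped serum and incubated 16 hr with compounds under R5020 stimulation.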

[11] = qHTS assay to identify small molecule agonists of the progesterone receptor (PR) signaling pathway - cell viability counter screen (AID 1346799; calls by dose curve; note: nearly all actives have a fitted effect of over 45% in size)
In short: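 Viability was scored by ATP luminescence (CellTiter-Glo, 30 min, room temperature) in the same wells used for the reporter readout, after 16 hr compound exposure of PR-UAS-bla HEK293T cells.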

[12] = qHTS assay to identify small molecule antagonists of the TGF-beta/Smad signaling pathway - cell viability counter screen (AID 1346824); note: nearly all actives have a fitted effect of over 50% in size
In short: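 Cytotoxicity counter-screen run in the same wells as the beta-lactamase Smad reporter read: CellTiter-Glo luminescence after 30 min at room temperature. HEK 293T SBE-bla cells had 5 hr compound exposure at 37 C with TGF-beta1 (0.25 ng/mL stock).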

[13] = qHTS assay to identify small molecule agonists of the TGF-beta/Smad signaling pathway - cell viability counter screen (AID 1346829); note: top concentration of the series differs between compounds; nearly all actives have a fitted effect of over 45% in size
In short: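 Here the cytotoxicity of library compounds is measured in SBE-bla HEK 293T cells treated for 5 hr, using CellTiter-Glo added to wells already read for the beta-lactamase reporter.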

[14] = qHTS assay to identify small molecule agonists of the TGF-beta/Smad signaling pathway (AID 1346859; active = well fitted activation curve with a large enough effect in the signal ratio in the repeat runs, not every such curve was filed as active; the % refers to the signal ratio; note: series mostly up to about 77 µM)
In short: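 Dual-wavelength fluorescence (460/530 nm emission) quantified beta-lactamase expression under the Smad binding element in HEK 293T cells following 5 hr compound treatment at 37 C.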

[15] = qHTS assay to identify small molecule agonists of the estrogen receptor alpha (ER-alpha) signaling pathway in the presence of an antagonist - cell viability counter screen (AID 1259386);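 note: series mostly up to about 92 µM; cells exposed to compounds for 22 h at 37 °C before the viability read; nearly all actives have a fitted effect of over 30% in size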
In short: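 In this counter screen, compound effects on VM7Luc4E2 viability were tested in the presence of the antagonist ICI-182,780 at 10.0nM final. Compounds were dosed at 15 concentrations, exposure lasted 22hr, and the CellTiter-Fluor signal was read.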

[16] = molecular target: Thyrotropin-releasing hormone receptor (Homo sapiens) (UniProt P34981); assay: qHTS assay to identify small molecule antagonists of the thyrotropin-releasing hormone receptor (TRHR) signaling pathway (AID 1346877; active = well fitted inhibition curve with a large enough effect in the repeat runs, not every such curve was filed as active; note: series mostly up to about 51 µM)
Sequence of Thyrotropin-releasing hormone receptor (Homo sapiens) (P34981 whole entry, looked up): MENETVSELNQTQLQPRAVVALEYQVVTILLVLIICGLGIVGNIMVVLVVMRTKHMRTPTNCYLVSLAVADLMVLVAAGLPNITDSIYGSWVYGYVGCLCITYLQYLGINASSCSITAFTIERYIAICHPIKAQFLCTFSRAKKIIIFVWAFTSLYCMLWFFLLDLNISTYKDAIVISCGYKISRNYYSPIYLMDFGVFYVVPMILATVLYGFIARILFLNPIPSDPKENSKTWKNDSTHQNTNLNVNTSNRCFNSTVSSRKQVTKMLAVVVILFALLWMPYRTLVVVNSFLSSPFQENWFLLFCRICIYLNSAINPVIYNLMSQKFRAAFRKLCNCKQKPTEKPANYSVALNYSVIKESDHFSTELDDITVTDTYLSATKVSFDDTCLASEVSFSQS
In short: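 Kinetic fluorescence (3 min, 1 s resolution) following stimulation with TRH at 1 nM final; HEK293 cells bearing human TRHR; 5 min compound preincubation at RT; concentration-response over 15 points, triplicates.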

[17] = molecular target: Thyrotropin-releasing hormone receptor (Homo sapiens) (UniProt P34981); assay: qHTS assay to identify small molecule agonists of the thyrotropin-releasing hormone receptor (TRHR) signaling pathway (AID 1346891; calls by dose curve;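 note: HEK293 cells expressing TRHR with calcium dye readout; series mostly up to about 58 µM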)
In short: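 Kinetic fluorescence (3 min, 1 s intervals) reported intracellular calcium after compound transfer onto TRHR-Hek293 cells pre-loaded with dye for 2 h at 37 °C.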

[18] = qHTS assay to identify small molecule agonists or antagonists of the thyroid stimulating hormone receptor (TSHR) signaling pathway - wild type cell line counter screen (AID 1259384; calls by dose curve)
In short: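 Counter screen in untransfected Hek293: compounds (15-point titration, triplicate) plus phosphodiesterase inhibitor Ro20-1724 added after 18 h plating; 30 min RT. Intracellular cAMP via competitive d2/cryptate immunoassay, 1 h incubation.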

[19] = molecular target: Thyrotropin receptor (Homo sapiens) (UniProt P16473); assay: qHTS assay to identify small molecule antagonists of the thyroid stimulating hormone receptor (TSHR) signaling pathway (AID 1259385; calls by dose curve; note: nearly all actives have a fitted effect of over 20% in size)
Sequence of Thyrotropin receptor (Homo sapiens) (P16473 whole entry, looked up): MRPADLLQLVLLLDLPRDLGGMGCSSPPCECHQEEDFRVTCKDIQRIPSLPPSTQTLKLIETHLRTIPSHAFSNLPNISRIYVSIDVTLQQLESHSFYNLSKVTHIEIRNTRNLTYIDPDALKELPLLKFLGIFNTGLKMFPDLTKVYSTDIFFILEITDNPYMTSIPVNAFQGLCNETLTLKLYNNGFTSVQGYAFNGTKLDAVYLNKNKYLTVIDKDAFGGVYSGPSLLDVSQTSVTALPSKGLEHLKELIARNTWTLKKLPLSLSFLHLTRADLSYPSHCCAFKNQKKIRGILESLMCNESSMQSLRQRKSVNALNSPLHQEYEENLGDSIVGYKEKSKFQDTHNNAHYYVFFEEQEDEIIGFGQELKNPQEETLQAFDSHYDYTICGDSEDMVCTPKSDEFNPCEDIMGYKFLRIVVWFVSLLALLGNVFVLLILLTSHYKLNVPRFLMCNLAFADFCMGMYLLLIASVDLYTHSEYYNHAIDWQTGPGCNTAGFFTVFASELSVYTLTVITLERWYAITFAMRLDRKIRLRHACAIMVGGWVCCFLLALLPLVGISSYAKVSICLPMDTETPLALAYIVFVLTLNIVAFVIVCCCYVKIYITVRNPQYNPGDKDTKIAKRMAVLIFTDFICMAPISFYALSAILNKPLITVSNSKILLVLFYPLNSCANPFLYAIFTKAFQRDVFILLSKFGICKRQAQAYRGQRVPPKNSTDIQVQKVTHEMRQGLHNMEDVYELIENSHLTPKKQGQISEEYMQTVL
In short: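 Antagonist mode: compound-treated TSHR-expressing HEK293 cells were stimulated with 1.5 ng/mL TSH (final) in presence of Ro20-1724 for 30 min at RT. HTRF cAMP detection after 1 h; each compound tested at 15 concentrations, triplicate.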

[20] = molecular target: Androgen receptor (Homo sapiens) (UniProt P10275); assay: qHTS assay to identify small molecule agonists of the androgen receptor (AR) signaling pathway in the presence of an antagonist (AID 1259381; calls by dose curve; note: nearly all actives have a fitted effect of over 15% in size)
Sequence of Androgen receptor (Homo sapiens) (P10275 whole entry, looked up): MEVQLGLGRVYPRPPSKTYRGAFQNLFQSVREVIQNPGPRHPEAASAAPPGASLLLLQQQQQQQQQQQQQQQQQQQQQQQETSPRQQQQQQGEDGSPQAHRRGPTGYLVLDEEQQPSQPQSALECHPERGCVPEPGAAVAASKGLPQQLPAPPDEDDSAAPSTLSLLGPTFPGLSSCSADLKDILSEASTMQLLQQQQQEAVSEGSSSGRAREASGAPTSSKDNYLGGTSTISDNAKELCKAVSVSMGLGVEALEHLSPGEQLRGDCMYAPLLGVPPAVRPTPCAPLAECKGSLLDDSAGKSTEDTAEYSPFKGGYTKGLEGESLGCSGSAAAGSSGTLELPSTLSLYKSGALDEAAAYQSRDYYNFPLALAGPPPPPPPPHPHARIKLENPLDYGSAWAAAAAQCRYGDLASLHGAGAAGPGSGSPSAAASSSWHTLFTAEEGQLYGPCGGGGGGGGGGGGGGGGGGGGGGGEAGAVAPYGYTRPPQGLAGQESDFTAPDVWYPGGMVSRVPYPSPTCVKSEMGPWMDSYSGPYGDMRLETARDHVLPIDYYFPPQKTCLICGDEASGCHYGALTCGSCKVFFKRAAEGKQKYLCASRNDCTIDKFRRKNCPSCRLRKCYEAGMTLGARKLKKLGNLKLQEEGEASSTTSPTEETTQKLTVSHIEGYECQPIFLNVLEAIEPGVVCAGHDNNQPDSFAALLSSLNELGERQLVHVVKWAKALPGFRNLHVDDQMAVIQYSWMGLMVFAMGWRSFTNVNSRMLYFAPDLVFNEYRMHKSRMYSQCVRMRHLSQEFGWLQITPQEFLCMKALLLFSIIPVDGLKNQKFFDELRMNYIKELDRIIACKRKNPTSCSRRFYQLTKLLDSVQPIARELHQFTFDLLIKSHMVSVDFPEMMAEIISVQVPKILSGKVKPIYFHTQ
In short: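 Reporter-gene luminescence from MDA-kb2 cells exposed 16hr at 37C (0% CO2) to 15-point compound titrations with 3.0uM final nilutamide as AR antagonist.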

Measured: Potency

CCCCC1=NC2(CCCC2)C(=O)N1Cc1ccc(-c2ccccc2-c2nn[nH]n2)cc1
not listed: [15] | [16] | [17] | [18] | [19] | [20]
inactive: all other assays above

C=CCOc1ccccc1OCC(O)CNC(C)C (stereo not given)
not listed: [8] | [9] | [18] | [19] | [20]
inactive: all other assays above

CCC(C)c1cc(C(C)(C)C)c(O)c(C(C)(C)C)c1 (stereo not given)
not listed: [7] | [9] | [20]
inactive: all other assays above

CCCCOC(=O)CCCCCCCC(=O)OCCCC
not listed: [7] | [16] | [17] | [19] | [20]
inactive: all other assays above

C[N+](C)(C)CCOC(=O)CCC(=O)OCC[N+](C)(C)C
not listed: [20]
inactive: all other assays above

O=C(CS)Nc1ccccc1
not listed: [17] | [19] | [20]
inactive: all other assays above

CCO[Si](CCCCl)(OCC)OCC
not listed: [9] | [10] | [11] | [20]
inactive: all other assays above

CN(C)CCN(Cc1ccsc1)c1ccccn1
not listed: [6] | [18] | [19]
inactive: all other assays above
